Experimental data taken from PubChem BioAssay AID602410 (Johns Hopkins Ion Channel Center, 2012).
Out of some 340,000 compounds screened, about 2,800 (0.82%) were called active.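 The calls were made as follows: active = B-score under library mean minus 4 SD, starting fluorescence ratio at most library mean plus 5 SD; inactive = the rest.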 What follows is part of a selection rich in actives, with near analogues and random picks from the rest.

The compounds below were run against Potassium channel subfamily K member 3 (Homo sapiens) (UniProt O14649) (assay: blockers of TASK1 two-pore potassium channel – CHO cells, FluxOR thallium flux, B-score, primary screen (AID 602410;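 as to B-score: more negative B-score means stronger inhibition of thallium flux through KCNK3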)). Conditions: CHO-KCNK3 thallium flux, FluxOR fluorescence, at 10 µM; active compounds read low.
Potassium channel subfamily K member 3 (Homo sapiens), sequence (O14649 whole entry, looked up): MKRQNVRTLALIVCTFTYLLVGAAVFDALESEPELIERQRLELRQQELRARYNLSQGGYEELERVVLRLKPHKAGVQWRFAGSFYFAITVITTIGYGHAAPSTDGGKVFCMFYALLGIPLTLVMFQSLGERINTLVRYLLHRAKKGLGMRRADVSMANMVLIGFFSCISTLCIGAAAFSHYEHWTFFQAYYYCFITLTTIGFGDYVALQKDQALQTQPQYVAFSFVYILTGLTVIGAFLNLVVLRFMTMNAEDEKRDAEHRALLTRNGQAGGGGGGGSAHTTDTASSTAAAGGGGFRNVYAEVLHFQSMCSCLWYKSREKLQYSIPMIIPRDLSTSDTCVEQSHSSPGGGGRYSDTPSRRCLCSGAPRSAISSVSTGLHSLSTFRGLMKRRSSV
In the case of O=C(NC1=CC(=O)c2ccccc2C1=O)c1ccccc1, the B-score is reported as “inactive”. In the case of COc1ccc(Oc2cn[nH]c2-c2ccc(OC)cc2O)cc1, the B-score is reported as “inactive”. For CC1=C[C@H]2Cc3cc(C)cc(C)c3S(=O)(=O)[C@@H]2C=C1, the B-score was “inactive”. COc1ccc(CC(=O)Nc2nc(-c3ccc(F)c(F)c3)cs2)cc1OC was tested, and the B-score was -12.4 (active). For C=CCc1cc(S(=O)(=O)c2ccc(O)c(CC=C)c2)ccc1O, the B-score was -11 (active). For COC(=O)C1=C(C)N(C(C)c2ccccc2)C(=O)/C1=C\c1ccco1 (stereo unspecified), the B-score was -9.57 (active). With Cc1cc(Nc2cccc(F)c2)n2ncnc2n1 the B-score was “inactive”. With N#Cc1cccc(NC(=O)COC(=O)c2ccccc2C(=O)c2ccc(Cl)c([N+](=O)[O-])c2)c1 the B-score was -11.8 (active). In the case of CCC(C)C(=O)Nc1ccccc1N1CCN(c2ccc(F)cc2)CC1 (stereo unspecified), the B-score is reported as “inactive”. N/C(=N\OC(=O)Cc1ccc([N+](=O)[O-])cc1)c1ccccn1 was tested, and the B-score was “inactive”. CCOc1ccc(Br)cc1S(=O)(=O)Nc1ccc(C(=O)OC(C)C(=O)N(C)c2ccccc2)cc1 (stereo unspecified) was tested, and the B-score was “inactive”. O=C(CCn1nnc2ccccc21)OCC(=O)c1ccc([N+](=O)[O-])cc1 was tested, and the B-score was “inactive”. With COc1cccc(NC(=O)C(Sc2nc3ccccc3c(=O)n2CC(C)C)c2ccccc2)c1 (stereo unspecified) the B-score was “inactive”. O=C(Nc1ccncc1)Nc1ccc(F)cc1 was tested, and the B-score was “inactive”. For CCCCCc1nnc(NC(=O)c2ccc(=O)n(C)n2)s1, the B-score was “inactive”. In the case of Cc1noc(C)c1S(=O)(=O)N(CC(=O)Nc1ccc2c(c1)OCCO2)c1ccc(C(C)C)cc1, the B-score is reported as “inactive”. CC(=O)Nc1ccccc1OC(C)C(=O)N1CCC(C)CC1 (stereo unspecified) was tested, and the B-score was “inactive”. With COC(=O)CN1C(=O)[C@H]2[C@@H](/C=C/c3ccccc3)N3C(=O)CN(CC4CC4)C(=O)[C@@]3(Cc3ccccc3)[C@H]2C1=O the B-score was “inactive”. For O=C1Nc2ccc(Br)cc2/C1=N/N=C/C1=C(N2CCOCC2)C(=C\c2ccccc2)/CC1, the B-score was “inactive”. In the case of CC(CC(=O)O)CC(=O)NNC(=O)c1cccc(Br)c1 (stereo unspecified), the B-score is reported as “inactive”. In the case of O=C(Nc1ccc2c(c1)OCCO2)c1ccc(Cl)c(S(=O)(=O)N2CCCCC2)c1, the B-score is reported as “inactive”. In the case of CCc1ccc(OC(C)C(=O)Nc2ccc(S(=O)(=O)Nc3cc(C)on3)cc2)cc1 (stereo unspecified), the B-score is reported as “inactive”. With Cc1cccc(C(=O)OC(C)CN2CCN(C)CC2)c1 (stereo unspecified) the B-score was “inactive”. For CC(=O)Nc1cccc(OCC(=O)/C=C2\N(C)c3ccccc3C2(C)C)c1, the B-score was -8.91 (active). OC(CN=c1sc2ccccc2n1CC(O)COc1ccccc1)COc1ccccc1 (stereo unspecified) was tested, and the B-score was -12.6 (active). With CC(Oc1ccccc1[N+](=O)[O-])C(=O)N/N=C/c1ccoc1 (stereo unspecified) the B-score was “inactive”. For CC(=O)N1CCCc2cc(S(=O)(=O)N3CCCC(C(=O)N4CCN(c5cccc(Cl)c5)CC4)C3)ccc21 (stereo unspecified), the B-score was -9.62 (active). With COc1ccc(C(=O)CSc2nnnn2C)c(OC)c1 the B-score was “inactive”. With COc1cc(/C=N/N2CCN(c3ccccc3)CC2)ccc1OC(C)=O the B-score was “inactive”. Cc1cc(OCC(=O)NC2CCN(C)CC2)ccc1[N+](=O)[O-] was tested, and the B-score was “inactive”. For C=CCNC(=O)c1ccccc1NC(=O)c1ccc(Cl)c(S(=O)(=O)Nc2cccc(C)c2C)c1, the B-score was “inactive”. In the case of COc1ccc(-c2nc(CN3CCN(c4ncccn4)CC3)c(C)o2)cc1C, the B-score is reported as “inactive”. With O=C(Nc1ccccc1)O/N=C1\CCCCC1c1ccc([N+](=O)[O-])cc1[N+](=O)[O-] (stereo unspecified) the B-score was -9.88 (active). With Cc1cc(OCC(=O)Nc2c(C)n(C)n(-c3ccccc3)c2=O)ccc1[N+](=O)[O-] the B-score was “inactive”. In the case of COC(=O)c1cc(C)sc1NC(=O)CC1Nc2ccccc2NC1=O (stereo unspecified), the B-score is reported as “inactive”. Cc1nc(N)sc1N=Nc1c(C)n(C)n(-c2ccccc2)c1=O was tested, and the B-score was “inactive”. Cc1nc(NC(CC(C)C)C(=O)O)c2nc(C)oc2n1 (stereo unspecified) was tested, and the B-score was “inactive”. Fc1cccc2ncnc(OCc3ccccc3)c12 was tested, and the B-score was “inactive”. In the case of COc1ccc(CN(C)C(C)C(=O)NC2CCCc3ccccc32)cc1 (stereo unspecified), the B-score is reported as “inactive”. For O=C(NCc1cn2ccsc2n1)Nc1cccc(Cl)c1, the B-score was “inactive”. For CS(=O)(=O)N1CCCC(C(=O)N2CCOCC2)C1 (stereo unspecified), the B-score was “inactive”. FC(F)(F)c1cc(-c2ccco2)nc(NCc2ccc(Cl)cc2)n1 was tested, and the B-score was -8.85 (active). For CCC1CCCCN1C(=S)Nc1ccc(C(C)=O)cc1 (stereo unspecified), the B-score was “inactive”. With COc1ccc(CNCCCn2cnc3c(OCc4ccccc4)ncnc32)cc1 the B-score was “inactive”. In the case of Cc1nn(CC(=O)NCc2ccccn2)c(C)c1[N+](=O)[O-], the B-score is reported as “inactive”. With CC1(C)Cc2c(sc(NC(=O)C(=O)N3CCOCC3)c2C#N)CO1 the B-score was “inactive”. For Fc1cc(Br)ccc1NC(=S)Nc1cccnc1, the B-score was “inactive”. With Fc1ccc(Cn2nnnc2C(c2cccs2)N2CCCCCC2)cc1 (stereo unspecified) the B-score was “inactive”. CC1CCN(C(=O)/C(=C\c2ccccc2F)NC(=O)c2ccccc2)CC1 was tested, and the B-score was “inactive”. In the case of CCCCn1c(N)c(N(CCOC)C(=O)c2cccc(S(=O)(=O)N(C)c3ccccc3)c2)c(=O)[nH]c1=O, the B-score is reported as “inactive”. In the case of CC(C)(C)n1nnnc1C(c1cccs1)N(Cc1cccnc1)CC1CCCO1 (stereo unspecified), the B-score is reported as “inactive”. COC(=O)c1ccc(CN2C(=O)NC(c3ccccc3)(c3ccccc3)C2=O)o1 was tested, and the B-score was “inactive”. In the case of COc1cccc(C(=O)NCCSc2ccc(Br)cc2)c1, the B-score is reported as -8.94 (active). CC1CCN(S(=O)(=O)c2ccc(NC(=O)C3CC(=O)N(c4ccccc4)C3)cc2)CC1 (stereo unspecified) was tested, and the B-score was “inactive”. For Cc1cccc2cc(CN(Cc3nnnn3Cc3ccccc3)C3CCCC3)c(=O)[nH]c12, the B-score was -10.8 (active). With C=CCn1c(SCc2cc(C(=O)OC)c(C)o2)nnc1-c1ccncc1 the B-score was “inactive”. With CC(NC(=O)Cn1cc(C(F)(F)F)cc(Cl)c1=O)c1ccccc1 (stereo unspecified) the B-score was “inactive”. For Cc1ccc(NC(=O)CCCNC(=O)c2ccc(Cl)cc2)cc1S(=O)(=O)N1CCOCC1, the B-score was “inactive”. For CN(C)CCCN1C(=O)CSC1c1ccc([N+](=O)[O-])cc1 (stereo unspecified), the B-score was “inactive”. CCCCNC(=O)C1(O)c2ccccc2NC(=O)N1c1ccc(Cl)cc1 (stereo unspecified) was tested, and the B-score was “inactive”. In the case of COCCNc1cc(-c2ccccc2)nc2cc(-c3cccc(F)c3)nn12, the B-score is reported as -8.74 (active). Cc1ccc(OCCC(=O)Nc2ccc(S(=O)(=O)Nc3nccs3)cc2)cc1 was tested, and the B-score was “inactive”. NNC(=O)c1cccc(COCC(F)(F)C(F)F)c1 was tested, and the B-score was “inactive”. With Cc1cc(C)c(S(=O)(=O)c2ccccc2)c(OC(=O)c2c(F)cccc2Cl)n1 the B-score was -14.3 (active). With Cn1c(SCC(=O)N2CCCC2)nnc1-c1cccs1 the B-score was “inactive”. In the case of Cc1ccc(NC(=O)Nc2cc(-c3ccccc3)nn2C)cc1Cl, the B-score is reported as “inactive”. With O=C(CSc1ccccc1)Nc1cc(Cl)ccc1Oc1ccccc1 the B-score was “inactive”. For CCOc1ccc(S(=O)(=O)N(CC(=O)NCC(F)(F)F)Cc2ccco2)cc1, the B-score was “inactive”. Cc1ccccc1NC(=O)Nc1ccccc1N1CCCCC1 was tested, and the B-score was “inactive”. In the case of COc1ccc(-n2c(O)c(C=NCC(c3ccco3)N3CCCC3)c3ccccc3c2=O)cc1OC (stereo unspecified), the B-score is reported as “inactive”. For CC(C)c1ccccc1OCC(O)CN(CC(O)COc1cccc2ccccc12)C(C)C (stereo unspecified), the B-score was -9.21 (active). In the case of Cc1cc(Br)ccc1NC(=O)c1cnc(N2CCN(c3ccccn3)CC2)c2ccccc12, the B-score is reported as “inactive”. In the case of NS(=O)(=O)c1ccc(NC(=O)/C=C/c2ccccc2Cl)cc1, the B-score is reported as “inactive”. In the case of CC1CC(C)CN(c2ccc(S(=O)(=O)N3CCOCC3)cc2)C1 (stereo unspecified), the B-score is reported as “inactive”. For CCOC(=O)c1cccc(NC(=O)C2CCN(c3ncnc4c3nc3n4CCCCC3)CC2)c1, the B-score was “inactive”. In the case of CCCCCOc1ccc(/C=C/C(=O)NCCc2nc3ccccc3[nH]2)cc1OC, the B-score is reported as “inactive”. COc1ccc(OC)c(NC(=O)c2sc3nc(C)cc(C)c3c2N)c1 was tested, and the B-score was “inactive”. O=C(O)c1ccc(NN=CC2=C(N3CCOCC3)/C(=C/c3ccccc3)CC2)cc1 was tested, and the B-score was -9.13 (active). For N#C/C(=C\c1ccccc1)c1n[nH]c(Cn2cncn2)n1, the B-score was “inactive”. For O=C(c1c(F)cccc1Cl)N1CCN(c2ccccn2)CC1, the B-score was “inactive”. In the case of O=C(CC1NCCc2ccccc21)Nc1cccc(Cl)c1 (stereo unspecified), the B-score is reported as -8.87 (active). O=C(O)c1ccccc1C(=O)NC1=NN(c2ccccc2)CC1 was tested, and the B-score was “inactive”. For COc1ccc(OCCNS(=O)(=O)Cc2ccccc2)cc1, the B-score was “inactive”. In the case of Cc1nc2ccccc2cc1OCc1ccc(F)cc1, the B-score is reported as -11.4 (active). COc1cc(C(=S)N2CCOCC2)cc(OC)c1OC(=O)c1cc([N+](=O)[O-])cc([N+](=O)[O-])c1 was tested, and the B-score was “inactive”. CSc1cccc(NC(=S)N(C(C)C)C(C)c2ccccn2)c1 (stereo unspecified) was tested, and the B-score was -10.1 (active). For O=C(NC1CC1)C1CCCN(C(=O)NC2CCCCC2)C1 (stereo unspecified), the B-score was “inactive”. In the case of C=CCSc1nsc(NC(=O)Nc2cccc(C(C)=O)c2)n1, the B-score is reported as -9.78 (active). Cc1ccc(C(=O)N/N=C\c2cc(Br)c(Br)o2)cn1 was tested, and the B-score was “inactive”. In the case of Cc1cc(C)c(C#N)c(SCc2ccccc2C(=O)O)n1, the B-score is reported as “inactive”. O=C(Oc1ccccc1C(=S)N1CCCCC1)c1cc([N+](=O)[O-])cc([N+](=O)[O-])c1 was tested, and the B-score was “inactive”. With Cc1cc(O)c(NC(=O)c2ccc(C)c([N+](=O)[O-])c2)cc1C the B-score was “inactive”. For CSc1nccc(NC(=O)c2ccc(C(C)(C)C)cc2)n1, the B-score was -10.4 (active). CC(C)OCC(O)CN1CCN(C(c2ccccc2)c2ccccc2)CC1 (stereo unspecified) was tested, and the B-score was “inactive”. With CN(C(=O)Cn1nnc(-c2ccc(F)cc2)n1)C1CCS(=O)(=O)C1 (stereo unspecified) the B-score was “inactive”. CCn1cc(C(=O)NCCCN2CCCCCC2)c(=O)c2cc(S(=O)(=O)N3CCc4ccccc4C3)ccc21 was tested, and the B-score was “inactive”. For O=[N+]([O-])c1cccc(C=NN=Cc2ccccc2O)c1, the B-score was “inactive”. In the case of CCOc1ccc(S(=O)(=O)N2CCC(C(=O)OCc3ccc(OC)cc3)CC2)cc1, the B-score is reported as “inactive”. For CC(=O)Nc1ccc(S(=O)(=O)N(CCc2ccccc2)CC(=O)N/N=C/c2ccc(C(=O)O)cc2)cc1, the B-score was “inactive”. COC(=O)c1cc(NC2c3ccccc3C(=O)N2c2ccc(Cl)cn2)cc(C(=O)OC)c1 (stereo unspecified) was tested, and the B-score was -10.8 (active). In the case of CSc1cccc(NC(=O)C2CCCN2S(=O)(=O)c2ccc3c(c2)CCC(=O)N3)c1 (stereo unspecified), the B-score is reported as “inactive”.
